The record followed here is PubChem BioAssay (Tox21).

Experiment [1] in a line: Human pregnane X receptor (PXR) small molecule agonists, qHTS cell viability counter screen (AID 1346977). Also: nearly all actives have a fitted effect of over 50% in size. Also: potency is read from the fitted curve at half-maximal effect. The method, boiled down:
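Fluorescence read-out (CellTiter-Fluor) of viability in PXR-Luc HepG2 cells, multiplexed with the luciferase agonist read. Compounds in DMSO added after 5hr plating; 24hr total exposure at 37C, 5% CO2.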

Experiment [2] can be described thus: Caspase-3/7 induction in HepG2 cells by small molecules, qHTS assay (AID 1346978). Also: nearly all actives have a fitted effect of over 15% in size. The method, boiled down:
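Wild-type HepG2 cells, 2,000/well, settled 5 hr at 37 C and 5% CO2, then compound-treated for 17 hr; caspase-3/7 activity read by luminescent Caspase-Glo 3/7 after 30 min at room temperature.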
On the technique in general: Quantitative high-throughput screening tests each substance at several concentrations.

Experiment [3] is described as follows: Caspase-3/7 induction in CHO-K1 cells by small molecules, qHTS assay (AID 1346980). Also: nearly all actives have a fitted effect of over 15% in size. The method, boiled down: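 Wild-type CHO-K1 cells exposed to compounds for 17hr at 37 C, 5% CO2. Caspase-3/7 activity then measured by Caspase-Glo 3/7 luminescence after 30min at room temperature.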
Experiment [4] is described as follows: Caspase-3/7 induction in HepG2 cells by small molecules, qHTS cell viability counter screen (AID 1346981). Also: series mostly up to about 92 µM; nearly all actives have a fitted effect of over 30% in size. An outline of the steps:
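HepG2, WT, 2,000 cells/well; 5 hr pre-incubation 37 C/5% CO2; compound pin-transferred from DMSO; 16 hr exposure; CellTiter-Fluor, 1 hr; fluorescence read.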

For experiment [5], the target named is Cytochrome P450 2D6 (Homo sapiens) (UniProt P10635). The experiment in a line: Cytochrome P450 Family 2 Subfamily D Member 6 (CYP2D6) small molecule antagonists: luciferase reporter qHTS assay (AID 1671196). Also: nearly all actives have a fitted effect of over 50% in size. Also: potency is read from the fitted curve at half-maximal effect. As to activity change, negative = inhibition: series mostly up to about 120 µM. The method, boiled down:
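Read-out is luminescence from luciferin formed by CYP2D6 turnover of a proluciferin substrate, recorded as relative luminescence units. Reactions ran 1 h at room temperature after NADPH regeneration solution was added.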
On the technique in general: A reporter such as luciferase makes a cellular process visible.

Experiment [6] has as its target Cytochrome P450 2C19 (Homo sapiens) (UniProt P33261). The experiment in a line: Cytochrome P450 Family 2 Subfamily C Member 19 (CYP2C19) small molecule antagonists: luciferase reporter qHTS assay (AID 1671197). Also: nearly all actives have a fitted effect of over 65% in size. Also: potency is read from the fitted curve at half-maximal effect. As to activity change, negative = inhibition: series mostly up to about 120 µM. An outline of the steps: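 First, compounds are pinned into enzyme-substrate mix and held 10 min at room temperature. Second, NADPH regeneration solution is added and plates incubate 1 h at 37C. Third, detection reagent is added and luminescence read after 20 min.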

In experiment [7] the target is Cytochrome P450 2C9 (Homo sapiens) (UniProt P11712). The experiment in a line: Cytochrome P450 Family 2 Subfamily C Member 9 (CYP2C9) small molecule antagonists: luciferase reporter qHTS assay (AID 1671198). Also: nearly all actives have a fitted effect of over 50% in size. Also: potency is read from the fitted curve at half-maximal effect. As to activity change, negative = inhibition: series mostly up to about 120 µM. The method, boiled down:
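P450-Glo proluciferin substrate with CYP2C9 enzyme; 10 min RT preincubation, then NADPH regeneration 1 h at 37C; luciferin detection reagent 20 min RT, luminescence in relative luminescence units.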

Experiment [8] concerns the target Cytochrome P450 1A2 (Homo sapiens) (UniProt P05177). The experiment in a line: Cytochrome P450 Family 1 Subfamily A Member 2 (CYP1A2) small molecule antagonists: luciferase reporter qHTS assay (AID 1671199). Also: nearly all actives have a fitted effect of over 50% in size. Also: potency is read from the fitted curve at half-maximal effect. As to activity change, negative = inhibition: series mostly up to about 120 µM. An outline of the steps: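 P450-Glo CYP1A2, 1536-well qHTS: enzyme/proluciferin substrate + cpd (DMSO), 10 min RT; NADPH regen, 1 h RT; detection reagent, 20 min; luminescence, RLU.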

In experiment [9] the target is Voltage-gated inwardly rectifying potassium channel KCNH2 (Homo sapiens) (UniProt Q12809). The experiment in a line: Human Ether-a-go-go-Related Gene (hERG) channel small molecule antagonists: fluorescence cell-based qHTS assay (AID 1671200). Also: nearly all actives have a fitted effect of over 50% in size. Also: potency is read from the fitted curve at half-maximal effect.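 As to activity change, negative = inhibition: hERG-expressing U2OS cells given a thallium stimulus after FluxOR II dye loading; series mostly up to about 77 µM.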 An outline of the steps:
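Read-out: thallium influx as a surrogate for potassium, tracked as fluorescence (480 nm ex/540 nm em) every second for 2 min after Stimulus Buffer addition in dye-loaded hERG-U2OS cells.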
(In general: hERG is a cardiac potassium channel; its block is linked to QT prolongation.)

Experiment [10] concerns the target Cytochrome P450 3A4 (Homo sapiens) (UniProt P08684). The experiment in a line: Cytochrome P450 Family 3 Subfamily A Member 4 (CYP3A4) small molecule antagonists: luciferase reporter qHTS assay (AID 1671201). Also: nearly all actives have a fitted effect of over 50% in size. Also: potency is read from the fitted curve at half-maximal effect. As to activity change, negative = inhibition: series mostly up to about 120 µM. The method, boiled down: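 Luminescent readout (RLU) proportional to CYP3A4 activity, from luciferin generated off a proluciferin substrate. Enzyme–substrate mix plus compound 10 min at room temp, NADPH regeneration 1 h, detection reagent 20 min.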

Experiment [11] can be described thus: Caspase-3/7 induction in CHO-K1 cells by small molecules, qHTS cell viability counter screen (AID 1346979). Also: nearly all actives have a fitted effect of over 35% in size. Also: potency is read from the fitted curve at half-maximal effect. The method, boiled down: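 CHO-K1 wt, 1,500 cells/well; 5hr pre-incubation 37C/5% CO2; compound pin transfer (DMSO); 16hr exposure; CellTiter-Fluor added, 1hr, fluorescence read.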
Experiment [12] has as its target Nuclear receptor subfamily 1 group I member 2 (Homo sapiens) (UniProt O75469). The experiment in a line: Human pregnane X receptor (PXR) small molecule agonists, qHTS assay (AID 1346982). Also: nearly all actives have a fitted effect of over 35% in size. Also: potency is read from the fitted curve at half-maximal effect. The method, boiled down: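 Luciferase signal from ONE-Glo (30 min, room temperature) measured activation of hPXR-driven CYP3A4 reporter expression in PXR-Luc HepG2 cells treated with compounds for 24 hr at 37 C.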

In experiment [13] the target is Nuclear receptor subfamily 1 group I member 2 (Rattus norvegicus) (UniProt Q9R1A7). The experiment in a line: Rat pregnane X receptor (rPXR) activation by small molecules, qHTS assay (AID 1346983). Also: nearly all actives have a fitted effect of over 20% in size. The note with it: rPXR luciferase reporter cells, One-Glo luminescence, 24 h; max activation: hits give high values. The method, boiled down: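 Cell-based rPXR activation assay: rPXR cells, 2,000 per well, rested 5hr at 37 C, then exposed to compounds in DMSO for 24 hr at 37 C. Luciferase activity read by One-Glo luminescence after 30 min at room temperature.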

Experiment [14] concerns the target Nuclear receptor subfamily 1 group I member 2 (Homo sapiens) (UniProt O75469). The experiment in a line: CYP3A4 induction through human pregnane X receptor (PXR) by small molecules, qHTS assay (AID 1346984). Also: nearly all actives have a fitted effect of over 40% in size. Also: potency is read from the fitted curve at half-maximal effect. The method, boiled down:
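Luminescence readout: luciferase signal after One-Glo (30 min, room temperature), following 3 h at 37C with 3uM final Luciferin-IPA P450 substrate. Cells were DPX-2 (HepG2, PXR/CYP3A4-luc co-transfected) dosed for 24 h.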

The target is the same in experiment [15]. The experiment in a line: Human pregnane X receptor (PXR) activation by small molecules, qHTS assay (AID 1346985). Also: nearly all actives have a fitted effect of over 40% in size. Also: potency is read from the fitted curve at half-maximal effect. An outline of the steps: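 DPX-2 cells (HepG2 co-transfected with a PXR response element and a CYP3A4-promoter luciferase construct) were seeded at 2,000 per well, rested 5 hr at 37C, then exposed to DMSO-dissolved compounds for 24 hr. Activation was read as luciferase luminescence.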

Unmarked numbers belong to inactive results. Records with an inconclusive call do not appear. Calls of active or inactive are those of the source. Calls follow the shape of the dose curve; as a rule, active = well fitted curve in the direction sought with a large enough effect in the repeat runs; inconclusive = weak or mixed curves; inactive = no such curve, though single readings can be large; an effect the other way counts as inactive or inconclusive.
% is scaled to controls: 0 for no effect and ±100 for the full control effect.

Sequence of Cytochrome P450 2C19 (Homo sapiens) (P33261 whole entry, looked up): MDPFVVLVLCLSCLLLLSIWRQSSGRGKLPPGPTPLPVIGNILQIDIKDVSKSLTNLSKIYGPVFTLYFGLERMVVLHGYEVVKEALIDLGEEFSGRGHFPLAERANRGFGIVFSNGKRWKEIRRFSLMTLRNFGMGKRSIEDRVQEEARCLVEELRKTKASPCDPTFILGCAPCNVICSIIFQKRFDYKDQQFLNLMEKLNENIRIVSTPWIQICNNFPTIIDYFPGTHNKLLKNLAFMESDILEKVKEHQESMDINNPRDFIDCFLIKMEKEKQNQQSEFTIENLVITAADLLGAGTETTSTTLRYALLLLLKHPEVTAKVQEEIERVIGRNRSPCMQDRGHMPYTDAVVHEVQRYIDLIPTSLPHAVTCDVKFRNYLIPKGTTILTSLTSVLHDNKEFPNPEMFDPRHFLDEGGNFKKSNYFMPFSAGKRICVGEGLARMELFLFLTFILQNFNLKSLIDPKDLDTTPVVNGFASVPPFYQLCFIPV
Sequence of Cytochrome P450 2D6 (Homo sapiens) (P10635 whole entry, looked up): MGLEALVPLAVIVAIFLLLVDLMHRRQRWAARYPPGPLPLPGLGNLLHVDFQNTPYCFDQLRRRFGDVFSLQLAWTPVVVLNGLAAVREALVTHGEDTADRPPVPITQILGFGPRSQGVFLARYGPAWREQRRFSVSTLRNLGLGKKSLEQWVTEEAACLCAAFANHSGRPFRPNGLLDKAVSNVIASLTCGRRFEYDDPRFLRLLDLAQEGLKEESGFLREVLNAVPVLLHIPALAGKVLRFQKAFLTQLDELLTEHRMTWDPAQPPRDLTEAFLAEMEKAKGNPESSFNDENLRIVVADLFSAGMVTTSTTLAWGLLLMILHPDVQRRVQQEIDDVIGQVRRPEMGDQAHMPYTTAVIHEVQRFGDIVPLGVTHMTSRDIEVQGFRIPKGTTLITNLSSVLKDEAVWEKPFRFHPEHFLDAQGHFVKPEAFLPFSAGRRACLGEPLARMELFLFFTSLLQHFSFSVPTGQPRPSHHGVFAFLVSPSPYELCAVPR
Sequence of Cytochrome P450 3A4 (Homo sapiens) (P08684 whole entry, looked up): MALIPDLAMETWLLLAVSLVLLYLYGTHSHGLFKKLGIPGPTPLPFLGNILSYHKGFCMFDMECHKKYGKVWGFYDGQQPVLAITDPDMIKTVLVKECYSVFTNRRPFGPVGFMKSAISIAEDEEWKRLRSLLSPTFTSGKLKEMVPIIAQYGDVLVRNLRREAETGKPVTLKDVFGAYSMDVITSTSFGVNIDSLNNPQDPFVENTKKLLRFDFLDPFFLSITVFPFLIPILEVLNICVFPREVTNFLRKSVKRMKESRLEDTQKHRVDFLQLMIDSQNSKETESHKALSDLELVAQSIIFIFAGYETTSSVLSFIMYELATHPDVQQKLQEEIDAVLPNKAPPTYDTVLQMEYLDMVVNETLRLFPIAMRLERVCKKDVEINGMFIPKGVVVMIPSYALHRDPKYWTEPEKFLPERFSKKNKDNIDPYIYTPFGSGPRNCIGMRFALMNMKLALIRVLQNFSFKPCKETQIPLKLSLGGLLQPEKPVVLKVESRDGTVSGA
Sequence of Nuclear receptor subfamily 1 group I member 2 (Homo sapiens) (O75469 whole entry, looked up): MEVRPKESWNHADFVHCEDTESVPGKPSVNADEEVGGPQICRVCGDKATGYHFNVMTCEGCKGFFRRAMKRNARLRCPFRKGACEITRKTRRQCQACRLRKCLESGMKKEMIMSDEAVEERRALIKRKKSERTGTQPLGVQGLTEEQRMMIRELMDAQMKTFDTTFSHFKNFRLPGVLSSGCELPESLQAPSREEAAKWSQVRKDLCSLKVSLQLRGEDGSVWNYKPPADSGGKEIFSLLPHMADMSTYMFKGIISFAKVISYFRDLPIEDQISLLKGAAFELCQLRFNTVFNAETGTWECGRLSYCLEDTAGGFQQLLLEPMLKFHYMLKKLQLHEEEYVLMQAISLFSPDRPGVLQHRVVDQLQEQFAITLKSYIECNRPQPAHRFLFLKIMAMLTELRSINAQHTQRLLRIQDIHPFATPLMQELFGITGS
Sequence of Cytochrome P450 1A2 (Homo sapiens) (P05177 whole entry, looked up): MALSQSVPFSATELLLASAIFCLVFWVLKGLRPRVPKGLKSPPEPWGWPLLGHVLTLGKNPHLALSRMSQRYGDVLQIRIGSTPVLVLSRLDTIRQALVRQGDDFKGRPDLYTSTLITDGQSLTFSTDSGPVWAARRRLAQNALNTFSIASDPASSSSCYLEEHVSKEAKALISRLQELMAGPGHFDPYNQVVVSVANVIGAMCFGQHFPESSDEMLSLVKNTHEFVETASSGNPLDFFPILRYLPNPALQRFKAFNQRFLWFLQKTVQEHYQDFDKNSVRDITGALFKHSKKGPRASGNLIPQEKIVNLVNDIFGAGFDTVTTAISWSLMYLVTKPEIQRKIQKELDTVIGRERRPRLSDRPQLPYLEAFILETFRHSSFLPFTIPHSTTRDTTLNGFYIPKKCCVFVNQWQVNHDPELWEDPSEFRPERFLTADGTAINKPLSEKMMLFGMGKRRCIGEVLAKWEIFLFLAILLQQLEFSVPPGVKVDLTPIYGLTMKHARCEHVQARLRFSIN
Sequence of Cytochrome P450 2C9 (Homo sapiens) (P11712 whole entry, looked up): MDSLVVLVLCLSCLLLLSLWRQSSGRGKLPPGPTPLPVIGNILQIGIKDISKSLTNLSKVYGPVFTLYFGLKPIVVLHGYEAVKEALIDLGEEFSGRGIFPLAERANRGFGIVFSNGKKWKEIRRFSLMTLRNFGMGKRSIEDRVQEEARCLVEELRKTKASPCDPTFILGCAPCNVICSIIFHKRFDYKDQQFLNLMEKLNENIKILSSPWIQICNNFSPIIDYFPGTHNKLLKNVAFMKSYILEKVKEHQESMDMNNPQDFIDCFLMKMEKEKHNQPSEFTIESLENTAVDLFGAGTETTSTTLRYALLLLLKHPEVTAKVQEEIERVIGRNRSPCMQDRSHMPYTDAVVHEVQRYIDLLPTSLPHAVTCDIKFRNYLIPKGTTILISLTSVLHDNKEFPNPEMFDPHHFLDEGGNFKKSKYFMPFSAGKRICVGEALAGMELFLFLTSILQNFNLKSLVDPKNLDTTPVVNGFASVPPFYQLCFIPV
Sequence of Voltage-gated inwardly rectifying potassium channel KCNH2 (Homo sapiens) (Q12809 whole entry, looked up): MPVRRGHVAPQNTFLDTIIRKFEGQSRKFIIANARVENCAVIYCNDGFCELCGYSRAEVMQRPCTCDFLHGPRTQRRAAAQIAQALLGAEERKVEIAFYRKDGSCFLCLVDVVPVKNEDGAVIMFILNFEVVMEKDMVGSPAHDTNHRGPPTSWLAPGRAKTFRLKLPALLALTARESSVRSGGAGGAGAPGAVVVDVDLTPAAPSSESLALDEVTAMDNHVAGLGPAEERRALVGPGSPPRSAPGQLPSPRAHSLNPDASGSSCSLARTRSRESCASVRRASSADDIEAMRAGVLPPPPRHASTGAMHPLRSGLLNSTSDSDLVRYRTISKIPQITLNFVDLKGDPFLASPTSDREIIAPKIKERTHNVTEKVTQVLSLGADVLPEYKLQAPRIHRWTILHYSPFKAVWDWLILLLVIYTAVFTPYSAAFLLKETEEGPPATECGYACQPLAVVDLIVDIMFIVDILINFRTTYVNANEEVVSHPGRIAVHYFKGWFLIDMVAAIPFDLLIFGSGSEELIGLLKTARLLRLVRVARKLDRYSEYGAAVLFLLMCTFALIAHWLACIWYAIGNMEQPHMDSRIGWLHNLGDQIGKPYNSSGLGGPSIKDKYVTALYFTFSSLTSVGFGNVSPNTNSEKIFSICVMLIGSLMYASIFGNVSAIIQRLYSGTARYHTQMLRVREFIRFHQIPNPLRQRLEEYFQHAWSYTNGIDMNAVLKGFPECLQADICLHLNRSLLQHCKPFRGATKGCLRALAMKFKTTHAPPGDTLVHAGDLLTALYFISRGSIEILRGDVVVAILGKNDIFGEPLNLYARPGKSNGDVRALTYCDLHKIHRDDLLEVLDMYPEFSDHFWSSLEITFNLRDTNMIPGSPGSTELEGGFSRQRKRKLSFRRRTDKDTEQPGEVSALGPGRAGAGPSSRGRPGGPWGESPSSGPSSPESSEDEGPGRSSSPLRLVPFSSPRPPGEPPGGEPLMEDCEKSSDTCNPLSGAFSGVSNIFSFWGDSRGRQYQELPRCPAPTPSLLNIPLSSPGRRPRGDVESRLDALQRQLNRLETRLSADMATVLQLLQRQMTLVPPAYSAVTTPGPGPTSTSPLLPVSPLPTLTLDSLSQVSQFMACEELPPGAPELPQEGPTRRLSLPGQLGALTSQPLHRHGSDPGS
Sequence of Nuclear receptor subfamily 1 group I member 2 (Rattus norvegicus) (Q9R1A7 whole entry, looked up): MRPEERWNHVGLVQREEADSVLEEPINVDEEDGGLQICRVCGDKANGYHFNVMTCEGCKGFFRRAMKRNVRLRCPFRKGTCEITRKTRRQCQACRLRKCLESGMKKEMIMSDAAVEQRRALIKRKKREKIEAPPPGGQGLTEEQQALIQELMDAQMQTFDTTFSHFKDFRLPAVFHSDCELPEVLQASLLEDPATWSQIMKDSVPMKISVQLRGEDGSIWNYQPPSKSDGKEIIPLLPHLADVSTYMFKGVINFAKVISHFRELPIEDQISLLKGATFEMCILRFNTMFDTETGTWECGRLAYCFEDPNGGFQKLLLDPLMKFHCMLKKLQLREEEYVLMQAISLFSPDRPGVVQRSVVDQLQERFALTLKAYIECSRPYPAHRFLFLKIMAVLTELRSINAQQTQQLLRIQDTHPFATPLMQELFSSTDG

For the molecule `C/C=C(/C(=C/C)c1ccc(OC(C)=O)cc1)c1ccc(OC(C)=O)cc1`, the Potency result in experiment [1], in experiment [2], in [3], in [4], in [5] and in [8] was “inactive” throughout. In addition, the Potency result in experiment [9] and in experiment [10] was “inactive” in each case. The Potency in [6] was 17.4 µM (active); in experiment [7] it was 7.76 µM (active).
For `Brc1c2ccccc2cc2ccccc12`, the Potency entry in experiment [1], in experiment [11], in experiment [3], in experiment [5] and in experiment [9] was “inactive” throughout. Besides, the Potency in [12] is 61.8 µM (active); in experiment [6], 35.9 µM (active); in experiment [7], 35.9 µM (active); in [8] it was 0.639 µM (active); in experiment [10], 18 µM (active).
`C=CC(=O)OCCOc1ccccc1`: the Potency result in [1], in experiment [2], in experiment [3] and in experiment [9] was “inactive” throughout.
As to `Cc1cccc(Nc2ccccc2)c1`, the Potency entry in [1], in [11], in experiment [3] and in experiment [4] was “inactive” in each case.
Turning to `CN1CCC(=C2c3ccccc3Sc3ccccc32)CC1`, the Potency was 23.7 µM (active) in experiment [1]; 10 µM (active) in experiment [14]; 14.1 µM (active) in experiment [15]; 3.47 µM (active) in experiment [5]; 38.9 µM (active) in experiment [6]; 12 µM (active) in [9]. Besides, the Potency result in experiment [2], in experiment [3], in experiment [12], in experiment [7] and in experiment [8] was “inactive” throughout. Also, the max activation in [13] is -5.4%.
`CCOc1ccc(N)c([N+](=O)[O-])c1`: the Potency entry in experiment [1], in experiment [2], in experiment [3] and in experiment [9] was “inactive” throughout. Further, the Potency in experiment [5] was 71 µM (active); in [6], 35.6 µM (active); in [7] it was 63.3 µM (active); in [8], 1.78 µM (active).
As for `CCOC(=O)COC(=O)c1cc(Oc2ccc(C(F)(F)F)cc2Cl)ccc1[N+](=O)[O-]`, the Potency result in experiment [1], in experiment [2], in [4] and in experiment [10] was “inactive” each time. The Potency was 30.6 µM (active) in experiment [12], 15.9 µM (active) in experiment [5], 6.33 µM (active) in experiment [7] and 22.4 µM (active) in experiment [8].
On to `CN(C)c1ccc(/C=C/c2ccc([N+](=O)[O-])cc2)cc1`, for which the activity change, negative = cytotoxicity is -0.583% [at 8.39 µM] in experiment [1] and 14.3% [at 8.39 µM] in experiment [4]. The caspase activation in experiment [2] was 0.696% [at 8.39 µM]. In experiment [3], the caspase-3/7 activation was -2.91% [at 8.39 µM]. The activity change, negative = inhibition was 15.9% [at 10.5 µM] in experiment [6], -1.18% [at 10.5 µM] in experiment [7], 3.51% [at 6.97 µM] in [9] and 3.87% [at 10.5 µM] in experiment [10].
On to `CCCCCCCCCCCCCCOS(=O)(=O)O`, for which the Potency result in experiment [1], in [2], in [3], in experiment [4], in experiment [6] and in [8] was “inactive” each time. For the same molecule, the Potency entry in experiment [9] and in experiment [10] was “inactive” throughout.
For the molecule `Nc1cc(C(=O)O)c(O)c(S(=O)(=O)O)c1`, the Potency entry in experiment [1], in experiment [2], in [3], in experiment [4], in [7] and in [10] was “inactive” in each case. Besides, the Potency in [5] is 35.1 µM (active).
With `CCCCCCCCCc1ccc(OCCOCCO)cc1`, the Potency is 5.74 µM (active) in experiment [1]; 18.1 µM (active) in experiment [11]; 6.44 µM (active) in experiment [12]; 23.6 µM (active) in experiment [5]; 16.7 µM (active) in experiment [6]; 10.6 µM (active) in experiment [7]. Moreover, the Potency in experiment [9] is 8.17 µM (active); in experiment [10] it was 8.39 µM (active). In addition, the max activation in experiment [13] was -12.1%. The Potency entry in [14], in experiment [15] and in experiment [8] was “inactive” in each case.
